Experimental findings from PubChem BioAssay AID651593 (National Center for Advancing Translational Sciences (NCATS), 2012) are described below.

“And” between values parts separate entries of the source, which are not always exact repeats. Equal values may be shown once. Screen size: about 1,100 compounds; about 860 (78%) were called active. Inconclusive results (about 19%) are left out. The set was probably picked from earlier hits. This is one part of the list. A number with no mark means an inactive call. Calls follow the shape of the dose curve; as a rule, active = well fitted activation curve with a large enough effect; inconclusive = small, poorly fitted or top-dose-only effect; inactive = flat fitted curve, though single readings scatter.
Potency is read from the fitted curve at half-maximal effect.

A short description of the assay: qHTS of Nrf2 Activators: Hit Validation in Primary Assay. Also: nearly all actives have a fitted effect of over 70% in size. As to activation: 0% is about no effect. To be noted: Nrf2/ARE reporter cell assay; Potency: activation; series mostly up to 46.1 µM; activation: at the top concentration. A digest of the protocol:
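Luminescence from Steady-Glo lysis reagent, read after 30 min, reported ARE-luciferase activity in AREc32_fluc stable cells. Compounds were tested at several concentrations, incubated 24 h at 37 °C with 5% CO2 following overnight seeding.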
(In general: qHTS replaces the single test concentration by a dilution series.)
Regarding `COc1ccc(NC(=O)Nc2nnc(-c3ccccc3F)s2)cc1`, the Potency is 1.84 µM (active).

For the molecule `Cc1nnc2n1N=CC=C(c1ccccc1)S2`, the Potency is 3.66 µM (active).

Consider `Cc1nc(NCc2ccco2)nc2c1C(=O)CC(C)C2` (centres undefined), for which the Potency was 1.84 µM (active).

On to `Cc1cc(NC(=O)Nc2cc(Cl)sc2Cl)no1`, for which the Potency was 4.11 µM (active).

As to `Cc1cc(-c2sccc2C)nc(-n2cccc2)n1`, the Potency is 5.8 µM (active).

Turning to `O=C(NC(=S)Nc1cc(C(F)(F)F)ccc1Cl)c1ccccc1`, the Potency was 2.91 µM (active).

As to `Cc1cc(C)c2c(N)c(C(=O)c3ccc(Br)cc3)oc2n1`, the Potency was 4.11 µM (active).

Take `COc1cc(/C=C/c2ccc3cccc(O)c3n2)cc(OC)c1OC`: the “activation” value was 25.9%.

In the case of `COC(=O)c1sccc1NC(=O)c1ccc(Br)o1`, the Potency is 9.2 µM (active).

Turning to `O=C1Nc2ccccc2SC1=Cc1ccccc1`, the Potency was 2.91 µM (active).

On to `O=[N+]([O-])c1cc(Cl)cc(/C=N/Nc2nc3ccccc3s2)c1O`, for which the “activation” value is 16.4%.

Regarding `COCCn1c(C(F)(F)F)ccc(NC(=O)c2ccccc2)c1=O`, the Potency is 2.31 µM (active).

Turning to `O=[N+]([O-])c1cccc(/C=C/c2ccccn2)c1`, the Potency is 4.61 µM (active).

For `COc1ccccc1C(=O)NCc1nc2cccnc2n1Cc1ccc(F)cc1`, the Potency is 2.91 µM (active).

Turning to `CC1Sc2n(c3ccccc3[n+]2C)N=C1c1ccccc1` (centres undefined), the Potency was 7.31 µM (active).

In the case of `COc1cc(OC)c(OC)cc1/C=C1/Cc2ccccc2C1=O`, the Potency was 8.2 µM (active).

Turning to `CSc1ccccc1NC(=O)c1cc(-c2cccs2)on1`, the Potency was 2.91 µM (active).

Consider `Nc1ccc2c(c1)Cc1c(F)cccc1-2`, for which the Potency was 18.4 µM (active).

As for `Cc1ccc(N=C2NC(=O)/C(=C/C=C/c3ccco3)S2)cc1`, the Potency was 2.06 µM (active).

On to `CC(=O)Cn1nnc2sc(-c3ccccc3)cc2c1=O`, for which the Potency is 2.06 µM (active) and 5.8 µM (active).

For `O=C(CSc1nc2ccccc2s1)N/N=C/c1ccco1`, the Potency was 8.2 µM (active).

As to `[O-][n+]1onc2c3cc(-c4ccccc4)nnc3ccc21`, the Potency was 8.2 µM (active).

`O=C(Nc1ccccn1)Nc1ccccc1[N+](=O)[O-]`: the Potency is 4.11 µM (active).

Take `CCN1CCN(c2sc(S(C)(=O)=O)nc2S(=O)(=O)c2ccc(Cl)cc2)CC1`: the Potency is 14.6 µM (active).

Take `CSc1nc(Oc2ccc3ccccc3c2)c2sccc2n1`: the Potency is 5.8 µM (active).

Take `Cc1ccc(C)c(-c2nnc(NC(=O)c3ccc([N+](=O)[O-])o3)o2)c1`: the Potency is 2.91 µM (active).
